Measurements as given in PubChem BioAssay (Tox21).
Results filed as inconclusive are left out. Entries that show only a call come without a potency. Calls of active or inactive are those of the source. The call rests on the fitted dose curve.

Molecular target: Beta-2 adrenergic receptor (Homo sapiens) (UniProt P07550)
Assay: Adrenergic beta2 receptor (ADRB2) small molecule agonists, cell-based qHTS assay (AID 1963593);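 further: CHO cells stably overexpressing human ADRB2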
How it was run: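 CHO cells stably over-expressing ADRB2 were plated overnight at 37C, then dosed with compounds plus a stimulation mix containing 100uM IBMX and 25uM Ro-20-1724 for 0.5hr at room temperature. cAMP was measured by HTRF competition, 1hr.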

Sequence of Beta-2 adrenergic receptor (Homo sapiens) (P07550 whole entry, looked up): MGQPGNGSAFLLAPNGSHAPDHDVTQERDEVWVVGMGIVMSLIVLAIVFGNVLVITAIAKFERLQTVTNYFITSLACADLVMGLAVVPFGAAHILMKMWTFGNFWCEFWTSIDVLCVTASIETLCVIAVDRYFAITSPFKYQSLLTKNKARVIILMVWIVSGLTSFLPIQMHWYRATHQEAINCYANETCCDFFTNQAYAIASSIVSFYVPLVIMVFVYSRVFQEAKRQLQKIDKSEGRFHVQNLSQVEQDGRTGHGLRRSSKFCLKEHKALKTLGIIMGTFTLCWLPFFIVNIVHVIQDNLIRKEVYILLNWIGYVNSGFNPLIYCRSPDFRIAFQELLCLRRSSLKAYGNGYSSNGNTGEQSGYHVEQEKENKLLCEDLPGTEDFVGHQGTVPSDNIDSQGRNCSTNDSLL

| SMILES | Potency |
| --- | --- |
| O=C(NCC1CN(c2ccc(N3CCOCC3=O)cc2)C(=O)O1)c1ccc(Cl)s1 (stereo unspecified) | inactive |
| N=C1N=C(N)c2ccccc21 | inactive |
| CCCCN(CCCC)C(=O)N(CCCC)CCCC | inactive |
| CCCCC1CCCCC(=O)O1 (stereo unspecified) | inactive |
| C=CN1CCCCCC1=O | inactive |
| O=C(CO)[C@@H](O)[C@H](O)[C@@H](O)CO | inactive |
| CC(C)(C)C(=O)/C=C/c1ccc(Cl)cc1 | inactive |
| OC1CCC(C2CCCCC2)CC1 (stereo unspecified) | inactive |
| CO/N=C(\C(=O)O)c1csc(NC(=O)CCl)n1 | inactive |
| CCC(CO)(CO)[N+](=O)[O-] | inactive |
| CCCCNc1c(C(=O)OCC)c(C)nc2c1cnn2CC | inactive |
| O=C1c2ccccc2C(=O)C1c1nc2ccccc2c(Br)c1O | inactive |
| Cc1ccc(S)cc1 | inactive |
| CCCCC(CC)COC(=O)COc1ccc(Cl)cc1Cl (stereo unspecified) | inactive |
| CC(=O)CC(=O)Nc1ccc(C)cc1C | inactive |
| CC(C)(C)C(=O)OCOC(=O)[C@@H]1N2C(=O)[C@@H](NC(=O)[C@H](N)c3ccccc3)[C@H]2SC1(C)C | inactive |
| CCCN(CCC)CCc1cccc2c1CC(=O)N2 | inactive |
| CC(C)c1ccc(C#N)cc1 | inactive |

| SMILES | Potency |
| --- | --- |
| Cc1c(F)cc2c(=O)c(C(=O)O)cn3c2c1CCC3C (stereo unspecified) | inactive |
| Cn1c(=O)cc(Oc2ccc(F)cc2F)c2cnc(NCC(C)(C)O)nc21 | inactive |
| CS(=O)(=O)c1ccc([C@@H](C[C@H]2CCC(=O)C2)C(=O)Nc2cnccn2)cc1Cl | inactive |
| Cc1ccccc1CCO | inactive |
| C[C@]12CCC(=O)C=C1CC[C@@H]1[C@@H]2CC[C@@]2(C)[C@H]1CC[C@]2(O)C(=O)CO | inactive |
| CCCCC(=O)OCC(=O)[C@H]1[C@H](C)C[C@H]2[C@@H]3C[C@H](F)C4=CC(=O)C=C[C@]4(C)[C@@]3(F)[C@@H](O)C[C@@]21C | inactive |
| C[N+]1(C)CCCC(OC(=O)C(O)(c2ccccc2)c2ccccc2)C1 (stereo unspecified) | inactive |
| c1ccc(CNc2ncnc3nc[nH]c23)cc1 | inactive |
| Cc1ccsc1C(=CCCN1CCC[C@@H](C(=O)O)C1)c1sccc1C | inactive |
| O=C(OCCCCCOC(=O)c1ccccc1)c1ccccc1 | inactive |
| CCc1nccnc1CC | inactive |
| C=CC(=O)OCC[N+](C)(C)C | inactive |
| Cc1occc1C(=O)Nc1ccc(C(=O)N2CCC(F)(F)/C(=C\C(=O)N3CCC(N4CCCCC4)CC3)c3ccccc32)cc1 | inactive |
| CCc1cccc(CC)c1 | inactive |
| CCC1C(=O)OCC1Cc1cncn1C (stereo unspecified) | inactive |
| CCN(CC)CCOc1ccc(Cc2ccccc2)cc1 | inactive |
| CC(C)CC(=O)C1C(=O)c2ccccc2C1=O | inactive |
| CC(C)=CCC[C@@](C)(O)[C@H]1CC=C(C)CC1 | inactive |
